Assay results reported in PubChem BioAssay (NCI).
This is part of a sample that, as a whole, favours compounds with a hit. Of some 79,000 tested, about 15% had one in any assay. No stated cut-off is given here; in the data, active means growth inhibition above about 70%; inactive means the rest.

Tests used:
[1] = NCI Yeast Anticancer Drug Screen. Data for the rad50 strain (AID 155);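 further: 0% = growth of vehicle-only cultures of the same strain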; conditions: S. cerevisiae rad50 strain growth inhibition; at 50.0 µM; active compounds read high
Method in brief: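 DNA repair mutant yeast, compound exposure, growth read-out; inhibition is taken relative to vehicle.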

[2] = NCI Yeast Anticancer Drug Screen. Data for the mec2-1 strain (AID 157); conditions: S. cerevisiae mec2-1 strain, at 50.0 µM, active compounds read high
Method in brief: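 Using mec2-1 yeast: add compound, measure growth, express inhibition versus vehicle-treated cultures.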

[3] = NCI Yeast Anticancer Drug Screen. Data for the sgs1 mgt1 strain (AID 161);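 further: 0% = growth of cultures given vehicle only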; conditions: S. cerevisiae sgs1 mgt1 strain, at 50.0 µM, active compounds read high
Method in brief: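 Yeast cells carrying a defined DNA-repair defect were exposed to test compounds. Growth inhibition was measured relative to vehicle-treated controls.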

[4] = NCI Yeast Anticancer Drug Screen. Data for the cln2 rad14 strain (AID 165);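 further: 0% = growth equal to vehicle treated cultures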; conditions: S. cerevisiae cln2 rad14 strain, at 50.0 µM, active compounds read high
Method in brief: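 Yeast strain cln2 rad14, bearing defects in cell cycle control and DNA repair, serves as the test system; values reflect growth inhibition compared with vehicle.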

[5] = NCI Yeast Anticancer Drug Screen. Data for the bub3 strain (AID 167); conditions: S. cerevisiae bub3 mutant strain, at 50.0 µM, active compounds read high
Method in brief: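 In this screen, a yeast mutant lacking normal mitotic checkpoint function is challenged with compound. Relative growth versus vehicle gives the inhibition value.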

[6] = NCI Yeast Anticancer Drug Screen. Data for the mlh1 rad18 strain (AID 175); conditions: S. cerevisiae mlh1 rad18 strain growth inhibition; at 50.0 µM; active compounds read high
Method in brief: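 Steps: expose repair-defective yeast to compound; measure growth; express inhibition against vehicle-treated controls.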

Measured: growth inhibition

CC(C)NS(=O)(=O)c1ccc(Cl)cc1
inactive: [1] 11.6% | [2] 1.65% | [3] 12.4% | [4] 0.4% | [5] -1.1% | [6] 1.85%

CSC1(C(=O)O)C2CCC3C2CCC31 (stereo unspecified)
inactive: [1] 12.7% | [2] 16.1% | [3] 9.95% | [4] 26.9% | [5] 51.2% | [6] 41.5%

O=C1C2=C(OCCO2)C(=O)C2=C1OCO2
inactive: [1] 12.4% | [2] 18.4% | [3] 28% | [4] 7.55% | [5] 12.2% | [6] 4.4%

CCCc1c(-c2ccccc2)nc(N)nc1-c1nc(N)nc(-c2ccccc2)c1CCC
inactive: [1] -1.75% | [2] -10.7% | [3] -12.4% | [4] 9.4% | [5] -2.25% | [6] -1.4%

O=S(=O)(O)c1cc(O)ccc1O.O=S(=O)(O)c1cc(O)ccc1O.[NH-]C1CCCCC1[NH-].[Pt+2]
inactive: [1] 17.6% | [2] -4.85% | [3] -5.2% | [4] 4.8% | [5] -0.85% | [6] -3.25%

COc1ccc(/C=C/c2nc(=S)[nH][nH]2)cc1OC
inactive: [1] -18.1% | [2] -21.5% | [3] 12.7% | [4] 12.3% | [5] 25.1% | [6] -3.1%

CC(=O)Oc1cc2oc([O-])c[n+]2c2ccccc12
inactive: [1] 28.6% | [2] 14.2% | [3] 22.7% | [4] 5.45% | [5] 12.6% | [6] 0.95%

O=S=C1SC2CCCCC2S1 (stereo unspecified)
inactive: [1] 2.75% | [2] 4.15% | [3] -5.4% | [4] -9.05% | [5] -9.45% | [6] 8.1%

CCCCN(C(=O)CCC)c1ccccc1
inactive: [1] -71.1% | [2] -0.75% | [3] -11.9% | [4] -40% | [5] -11.2% | [6] -10.1%

COC(=O)C(CCc1ccc([N+](=O)[O-])cc1)(CCc1ccc([N+](=O)[O-])cc1)C(C)=O
inactive: [1] 5.9% | [2] -10% | [3] 4.55% | [4] -19.9% | [5] 19.7% | [6] 28.6%

CC(C)Cc1cn(O)c2nc(=N)nc(N)c-2n1
inactive: [1] 4.95% | [2] -5.6% | [3] -1.7% | [4] -13.6% | [5] 5.8% | [6] 4%

NC(CO)C(=O)NCC(=O)O (stereo unspecified)
inactive: [1] -29.5% | [2] 5.75% | [3] -30.2% | [4] -79.5% | [5] -18.2% | [6] -23.9%

O=S(CCO)c1ccc(Cl)cc1 (stereo unspecified)
inactive: [1] -26.1% | [2] -20.1% | [3] -21.2% | [4] -55.5% | [5] 2.75% | [6] -23.9%

O=c1[nH]ncn2nc3ccccc3c12
inactive: [1] 3% | [2] 10.2% | [3] -2.5% | [4] -53.1% | [5] -1.3% | [6] 8.15%

CC1(C)Oc2ccc(NC(=O)CCC(N)C(=O)O)cc2O1 (stereo unspecified)
inactive: [1] -28.2% | [2] -52.7% | [3] -1% | [4] 11.5% | [5] 16.5% | [6] -18.1%

Cc1ccc(S(=O)(=O)N(C)C(C(=O)O)c2ccccc2)cc1 (stereo unspecified)
inactive: [1] 22.4% | [2] -1.35% | [3] 7.15% | [4] -20.6% | [5] -7.8% | [6] 3%

CCCCCCCCCCCCOc1ccccn1
inactive: [1] -11.2% | [2] -33.6% | [3] -7.65% | [4] -7.45% | [5] -11.6% | [6] -4.55%

C[N+](C)(Cn1nc(Cl)c2ccc([N+](=O)[O-])cc21)Cn1nc(Cl)c2ccc([N+](=O)[O-])cc21
inactive: [1] 43.6% | [2] -5% | [3] 18.8% | [4] 28.1% | [5] -0.25% | [6] 27.9%

O=C(O)/C(=C\c1ccccc1[N+](=O)[O-])c1ccccc1
inactive: [1] 35.3% | [2] -3.05% | [3] 7.45% | [4] -30.9% | [5] -1.45% | [6] 47.4%

COC(=O)/C=C/c1cc(OC)c2c(c1)C(C(=O)OC)C(c1ccc(O)c(OC)c1)O2 (stereo unspecified)
inactive: [1] -2.75% | [2] 7.6% | [3] -38.4% | [4] -17.6% | [5] -23.8% | [6] -8.95%

CCCCCCCCCCCCCCCC(=O)N=C(C(N)=O)C(N)=O
inactive: [1] 4.25% | [2] -35% | [3] -14.7% | [4] -54% | [5] -22.6% | [6] -19.9%

c1ccc2c3c([nH]c2c1)C1(CCCCC1)c1c([nH]c2ccccc12)C31CCCCC1
inactive: [1] -19.6% | [2] 2.2% | [3] -8.9% | [4] 9.9% | [5] -20.4% | [6] -10.9%

COC(=O)C1CCC[P+]1(C)C (stereo unspecified)
inactive: [1] 47.1% | [2] 41.7% | [3] 45.8% | [4] 13.8% | [5] 56.5% | [6] 38.5%

O=C(O)[C@H](CSSC[C@@H](C(=O)O)N1C(=O)c2ccccc2C1=O)N1C(=O)c2ccccc2C1=O
inactive: [1] 20.3% | [2] -6.4% | [3] -4.85% | [4] 31.4% | [5] 2.8% | [6] -4.4%

O=S(=O)(c1ccc(Br)cc1)C(F)(F)F
inactive: [1] 11.1% | [2] 10% | [3] 0.1% | [4] 2.6% | [5] 12.7% | [6] 5.15%

CCCCCNC(=O)CCC
inactive: [1] 22.6% | [2] 1.2% | [3] 25.6% | [4] 5.6% | [5] 7.05% | [6] 40.9%

COc1cc2c(C)nc3c4cc5c(cc4ccc3c2cc1OC)OCO5
inactive: [1] -12.4% | [2] 8.2% | [3] 18.2% | [4] -41.9% | [5] 40.2% | [6] 1%

COC(=O)NCP(=O)(CNC(=O)OC)CNC(=O)OC
inactive: [1] 13.8% | [2] 1.4% | [3] -1.35% | [4] 8.65% | [5] -4% | [6] 10.7%

O=c1c2c3c(sc2nc2n1N=CN(c1ccc(F)cc1)C2)CCCC3
inactive: [1] 4.95% | [2] -1.9% | [3] 2.4% | [4] -8.3% | [5] -1.05% | [6] -5.9%

O=C1NC(Cc2ccc(O)cc2)C(=O)N1c1ccccc1O (stereo unspecified)
inactive: [1] 2.5% | [2] 0.95% | [3] 5.35% | [4] 2.5% | [5] -6.9% | [6] 3.5%

CCCNC(C)C(C)O (stereo unspecified)
inactive: [1] -5.9% | [2] -16.4% | [3] -24.1% | [4] -16.3% | [5] -4.75% | [6] -10.9%

COc1ccc(-c2cc(C(=O)N/N=C/c3ccc([N+](=O)[O-])cc3)c3ccc(C)cc3n2)cc1OC
inactive: [1] 43.6% | [2] 13.7% | [3] 39.1% | [4] 14.6% | [5] -1.05% | [6] 46.9%

Cn1c(=O)c2sc3cc4c(cc3c2c2ccccc21)sc1c(=O)n(C)c2ccccc2c14
inactive: [1] 23.2% | [2] -8.1% | [3] 22.9% | [4] 3.85% | [5] 23.2% | [6] 24.9%

CCc1ccc(/C(C#N)=C/c2cccc3ccccc23)cc1
inactive: [1] 2.45% | [2] -11.1% | [3] -0.6% | [4] -1.9% | [5] 4.05% | [6] -5.25%

Cc1nn(C(=O)c2ccc(Cl)cc2)c2c1C(c1ccc(Cl)cc1)SC(N)=N2 (stereo unspecified)
inactive: [1] 9.95% | [2] -21.2% | [3] 31.4% | [4] -24.9% | [5] -19.4% | [6] 12.9%

COc1ccc(C23OC2Oc2cc(OC4CCCCO4)ccc2C3=O)cc1 (stereo unspecified)
inactive: [1] 10.1% | [2] -8.45% | [3] -6.25% | [4] -6.4% | [5] 0.35% | [6] 2.55%

O=C(NCCCl)Nc1[nH]c(=O)ncc1Cl
inactive: [1] -12.2% | [2] -13.2% | [3] -16.5% | [4] -30.6% | [5] -12.4% | [6] -3.15%

ClCc1c(Cl)c(Cl)c(CCl)c(Cl)c1Cl
inactive: [1] 2.75% | [2] -10.9% | [3] 3.1% | [4] 20.6% | [5] 12.6% | [6] -10.1%

ClCCn1nc2c(c1-c1ccccc1)CCc1ccccc1-2
inactive: [1] -8% | [2] -1.05% | [3] -10.4% | [4] -19.4% | [5] 11.1% | [6] -2.85%

CCC1C(C#N)=C(O)NC(O)=C1C#N
inactive: [1] 25.8% | [2] 6.1% | [3] 11.8% | [4] 8.6% | [5] 19.2% | [6] -1.65%

CCN(CC)C(=O)CS(=O)(=O)c1ccc(N)cc1
inactive: [1] 3.55% | [2] -8.5% | [3] 2% | [4] 23.9% | [5] 7.35% | [6] 14.7%
